PubChem BioAssay AID1159580 (chemical genetic matrix, 2015)
Screen size: about 5,500 compounds; about 2,000 (36%) were called active. Inconclusive results (about 18%) are left out. Rule as the data show it: active = normalized growth mostly below about 0.91 (no sharp cut-off); inconclusive = no clear call, values can overlap the other calls; inactive = mostly above about 0.92. Some of the results follow.

Experiment: chemical genetic growth profiling, strain panel (AID 1159580);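 also: tested at 20 µM; growth read once vehicle control cultures reached saturation at 30 °C; 1 = growth at the plate median or of vehicle wells; lower values mean less growth of the strain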
Conditions: growth OD

Measured: normalized growth

Cc1ccsc1/C=C/C1=NCCCN1C
inactive: S. cerevisiae deletion strains, locus YJR075W, strain HOC1, active compounds read low 0.991 | S. cerevisiae deletion strains, locus YKL009W, strain mrt4, active compounds read low 0.982 | S. cerevisiae deletion strains, locus YKL068W, active compounds read low 0.967 | S. cerevisiae deletion strains, locus YKL085W, strain MDH1 (second series), active compounds read low 0.979 | S. cerevisiae deletion strains, locus YKL085W, strain MDH1, active compounds read low 0.979 | S. cerevisiae deletion strains, locus YKL160W, strain elf1, active compounds read low 0.999 | S. cerevisiae deletion strains, locus YKL190W, strain CNB1, active compounds read low 1.02 | S. cerevisiae deletion strains, locus YKR001C, strain vps1, active compounds read low 0.944 | S. cerevisiae deletion strains, locus YKR026C, strain gcn3, active compounds read low 0.994 | S. cerevisiae deletion strains, locus YKR091W, strain srl3, active compounds read low 0.994 | S. cerevisiae deletion strains, locus YLL001W, strain dnm1, active compounds read low 0.979 | S. cerevisiae deletion strains, locus YLL026W, active compounds read low 0.99 | S. cerevisiae deletion strains, locus YLL041C, strain sdh2, active compounds read low 0.988 | S. cerevisiae deletion strains, locus YLR027C, strain aat2, active compounds read low 0.998 | S. cerevisiae deletion strains, locus YLR039C, strain RIC1, active compounds read low 0.947 | S. cerevisiae deletion strains, locus YLR058C, strain SHM2, active compounds read low 1.01 | S. cerevisiae deletion strains, locus YLR102C, strain apc9, active compounds read low 0.984 | S. cerevisiae deletion strains, locus YLR113W, strain HOG1, active compounds read low 0.963 | S. cerevisiae deletion strains, locus YLR221C, strain rsa3, active compounds read low 0.983 | S. cerevisiae deletion strains, locus YLR258W, strain gsy2, active compounds read low 0.988 | S. cerevisiae deletion strains, locus YLR262C, strain YPT6 (second series), active compounds read low 0.97 | S. cerevisiae deletion strains, locus YLR262C, strain YPT6, active compounds read low 0.946 | S. cerevisiae deletion strains, locus YLR268W, strain sec22, active compounds read low 0.93 | S. cerevisiae deletion strains, locus YLR320W, strain mms22, active compounds read low 0.991 | S. cerevisiae deletion strains, locus YLR330W, strain CHS5, active compounds read low 1 | S. cerevisiae deletion strains, locus YLR342W, strain FKS1 (second series), active compounds read low 1.08 | S. cerevisiae deletion strains, locus YLR342W, strain FKS1, active compounds read low 1 | S. cerevisiae deletion strains, locus YLR357W, strain rsc2, active compounds read low 0.967 | S. cerevisiae deletion strains, locus YLR370C, strain arc18, active compounds read low 0.977 | S. cerevisiae deletion strains, locus YLR371W, strain rom2, active compounds read low 0.973 | S. cerevisiae deletion strains, locus YLR384C, strain iki3, active compounds read low 0.99 | S. cerevisiae deletion strains, locus YLR418C, strain cdc73, active compounds read low 0.956 | S. cerevisiae deletion strains, locus YML016C, strain PPZ1, active compounds read low 1.01 | S. cerevisiae deletion strains, locus YML032C, strain rad52, active compounds read low 0.958 | S. cerevisiae deletion strains, locus YML120C, strain ndi1, active compounds read low 0.991 | S. cerevisiae deletion strains, locus YML124C, strain tub3, active compounds read low 0.991 | S. cerevisiae deletion strains, locus YMR058W, strain fet3, active compounds read low 0.987 | S. cerevisiae deletion strains, locus YMR078C, strain ctf18, active compounds read low 0.975 | S. cerevisiae deletion strains, locus YMR125W, strain sto1, active compounds read low 0.994 | S. cerevisiae deletion strains, locus YMR129W, active compounds read low 0.99 | S. cerevisiae deletion strains, locus YMR205C, strain PFK2, active compounds read low 0.987 | S. cerevisiae deletion strains, locus YMR223W, strain ubp8, active compounds read low 1.02 | S. cerevisiae deletion strains, locus YMR231W, strain pep5, active compounds read low 0.987 | S. cerevisiae deletion strains, locus YMR263W, strain SAP30, active compounds read low 0.994 | S. cerevisiae deletion strains, locus YMR307W, strain GAS1, active compounds read low 1.07 | S. cerevisiae deletion strains, locus YNL067W, strain RPL9B, active compounds read low 0.98 | S. cerevisiae deletion strains, locus YNL071W, strain lat1, active compounds read low 0.988 | S. cerevisiae deletion strains, locus YNL128W, strain TEP1, active compounds read low 1 | S. cerevisiae deletion strains, locus YNL153C, strain GIM3, active compounds read low 1 | S. cerevisiae deletion strains, locus YNL183C, strain NPR1, active compounds read low 0.952 | S. cerevisiae deletion strains, locus YNL209W, strain ssb2, active compounds read low 0.984 | S. cerevisiae deletion strains, locus YNL233W, strain BNI4, active compounds read low 1.01 | S. cerevisiae deletion strains, locus YNL248C, strain rpa49, active compounds read low 0.997 | S. cerevisiae deletion strains, locus YNL250W, strain rad50, active compounds read low 0.997 | S. cerevisiae deletion strains, locus YNL271C, strain bni1, active compounds read low 0.976 | S. cerevisiae deletion strains, locus YNL298W, strain CLA4, active compounds read low 0.974 | S. cerevisiae deletion strains, locus YNL307C, strain MCK1, active compounds read low 0.976 | S. cerevisiae deletion strains, locus YNL322C, strain KRE1 (second series), active compounds read low 0.987 | S. cerevisiae deletion strains, locus YNL322C, strain KRE1, active compounds read low 1 | S. cerevisiae deletion strains, locus YNR049C, strain mso1, active compounds read low 0.987 | S. cerevisiae deletion strains, locus YNR052C, strain pop2, active compounds read low 0.976 | S. cerevisiae deletion strains, locus YOL006C, strain TOP1, active compounds read low 0.921 | S. cerevisiae deletion strains, locus YOL012C, strain htz1 1.13 | S. cerevisiae deletion strains, locus YOL147C, strain pex11, active compounds read low 0.992 | S. cerevisiae deletion strains, locus YOR001W, strain rrp6, active compounds read low 1.01 | S. cerevisiae deletion strains, locus YOR061W, strain CKA2, active compounds read low 1.01 | S. cerevisiae deletion strains, locus YOR069W, strain VPS5, active compounds read low 1.01 | S. cerevisiae deletion strains, locus YOR070C, strain gyp1, active compounds read low 0.983 | S. cerevisiae deletion strains, locus YOR080W, strain dia2, active compounds read low 0.989 | S. cerevisiae deletion strains, locus YOR083W, strain WHI5, active compounds read low 0.998 | S. cerevisiae deletion strains, locus YOR106W, strain vam3, active compounds read low 0.994 | S. cerevisiae deletion strains, locus YOR136W, strain idh2, active compounds read low 0.972 | S. cerevisiae deletion strains, locus YOR144C, strain elg1, active compounds read low 0.977 | S. cerevisiae deletion strains, locus YOR184W, strain ser1, active compounds read low 0.94 | S. cerevisiae deletion strains, locus YOR231W, strain MKK1, active compounds read low 0.979 | S. cerevisiae deletion strains, locus YOR265W, strain rbl2, active compounds read low 1.01 | S. cerevisiae deletion strains, locus YOR270C, strain vph1, active compounds read low 1.01 | S. cerevisiae deletion strains, locus YOR290C, strain snf2, active compounds read low 1 | S. cerevisiae deletion strains, locus YOR316C, strain cot1, active compounds read low 0.956 | S. cerevisiae deletion strains, locus YPL051W, strain arl3, active compounds read low 0.993 | S. cerevisiae deletion strains, locus YPL055C, strain LGE1, active compounds read low 0.954 | S. cerevisiae deletion strains, locus YPL078C, strain atp4, active compounds read low 0.992 | S. cerevisiae deletion strains, locus YPL106C, strain sse1, active compounds read low 0.996 | S. cerevisiae deletion strains, locus YPL240C, strain hsp82, active compounds read low 0.988 | S. cerevisiae deletion strains, locus YPL241C, strain CIN2, active compounds read low 1.01 | S. cerevisiae deletion strains, locus YPL256C, strain CLN2, active compounds read low 0.939 | S. cerevisiae deletion strains, locus YPR119W, strain clb2, active compounds read low 0.981 | S. cerevisiae deletion strains, locus YPR141C, strain kar3, active compounds read low 0.979 | S. cerevisiae deletion strains, locus YPR163C, strain tif3, active compounds read low 0.983 | S. cerevisiae deletion strains, locus YPR167C, strain met16, active compounds read low 0.97 | S. cerevisiae deletion strains, strain wtn01, active compounds read low 0.949 | S. cerevisiae strains, strain wild type, active compounds read low 1.01
